{
  "source": "PubChem BioAssay (NCATS)",
  "note": "Results filed as inconclusive are left out. Active and inactive are the calls of the source. Unless noted, the call rests on the fitted dose curve; in most records, active means well fitted curve in the direction sought with a large enough effect; inconclusive means small, poorly fitted or top-dose-only effect, or another doubt; inactive means no such curve, though single readings can be large or run the other way.",
  "data": [
    {"molecular_target": "Catechol O-methyltransferase (Homo sapiens) (UniProt P21964)", "sequence (P21964 whole entry, looked up)": "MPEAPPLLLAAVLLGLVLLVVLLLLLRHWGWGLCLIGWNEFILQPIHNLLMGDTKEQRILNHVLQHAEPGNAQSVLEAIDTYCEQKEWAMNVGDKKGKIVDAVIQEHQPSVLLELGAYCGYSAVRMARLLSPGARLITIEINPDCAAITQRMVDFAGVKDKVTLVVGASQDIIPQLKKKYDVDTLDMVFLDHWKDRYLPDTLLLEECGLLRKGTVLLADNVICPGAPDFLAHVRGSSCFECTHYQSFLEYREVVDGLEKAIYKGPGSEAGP", "test": "Confirmatory Screen for Target Class Profiling of Small Molecule Inhibitors of Methyltransferases (AID 1745852; calls by dose curve)", "conditions": "MTase-Glo luminescence, SAH detection, recombinant enzyme; measured here: COMT max response; stronger effect = lower value", "units": {"activity": "%"}, "values": [
      {"smiles": "NC1=NCC2c3ccccc3Cc3ccccc3N12", "note": "(configuration not stated)", "activity": -1.67},
      {"smiles": "CCC(=O)c1ccc2c(c1)N(CCCN(C)C)c1ccccc1S2", "activity": 6.41},
      {"smiles": "CCc1c(C)[nH]c2c1C(=O)C(CN1CCOCC1)CC2", "note": "(configuration not stated)", "activity": 6.21},
      {"smiles": "CN(C)CC[C@@H](c1ccc(Br)cc1)c1ccccn1", "activity": -5.16},
      {"smiles": "CCc1cccc(N(C)C(N)=Nc2cccc3ccccc23)c1", "activity": -0.0494},
      {"smiles": "CCCN1C[C@H](CSC)C[C@@H]2c3cccc4[nH]cc(c34)C[C@H]21", "activity": -0.209},
      {"smiles": "NC(N)=N/N=C/c1c(Cl)cccc1Cl", "activity": -0.724}
    ]},
    {"molecular_target": "Guanidinoacetate N-methyltransferase (Homo sapiens) (UniProt Q14353)", "test": "Confirmatory Screen for Target Class Profiling of Small Molecule Inhibitors of Methyltransferases (AID 1745852); on activity change, negative = inhibition: on the % scale 0 is the no-effect control and ±100 the full control effect", "conditions": "MTase-Glo luminescence, SAH detection, recombinant enzyme; at 57.3 µM (top of the series)", "units": {"activity change, negative = inhibition": "%"}, "values": [
      {"smiles": "NC1=NCC2c3ccccc3Cc3ccccc3N12", "note": "(configuration not stated)", "activity change, negative = inhibition": 4.05},
      {"smiles": "CCC(=O)c1ccc2c(c1)N(CCCN(C)C)c1ccccc1S2", "activity change, negative = inhibition": 4.3},
      {"smiles": "CCc1c(C)[nH]c2c1C(=O)C(CN1CCOCC1)CC2", "note": "(configuration not stated)", "activity change, negative = inhibition": -2.7},
      {"smiles": "CN(C)CC[C@@H](c1ccc(Br)cc1)c1ccccn1", "activity change, negative = inhibition": 1.79},
      {"smiles": "CCc1cccc(N(C)C(N)=Nc2cccc3ccccc23)c1", "activity change, negative = inhibition": 4.76},
      {"smiles": "CCCN1C[C@H](CSC)C[C@@H]2c3cccc4[nH]cc(c34)C[C@H]21", "activity change, negative = inhibition": 5.03},
      {"smiles": "NC(N)=N/N=C/c1c(Cl)cccc1Cl", "activity change, negative = inhibition": 0.25}
    ]},
    {"molecular_target": "Nicotinamide N-methyltransferase (Homo sapiens) (UniProt P40261)", "sequence (P40261 whole entry, looked up)": "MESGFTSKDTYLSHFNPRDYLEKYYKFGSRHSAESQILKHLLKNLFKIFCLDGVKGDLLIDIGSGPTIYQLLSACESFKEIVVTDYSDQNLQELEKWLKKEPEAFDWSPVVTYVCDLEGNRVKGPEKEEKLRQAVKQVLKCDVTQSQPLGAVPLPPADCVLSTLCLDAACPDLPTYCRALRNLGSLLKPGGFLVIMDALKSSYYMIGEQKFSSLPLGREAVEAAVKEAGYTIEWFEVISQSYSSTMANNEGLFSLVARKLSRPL", "test": "Confirmatory Screen for Target Class Profiling of Small Molecule Inhibitors of Methyltransferases (AID 1745852); on activity change, negative = inhibition: on the % scale 0 is the no-effect control and ±100 the full control effect", "conditions": "MTase-Glo luminescence, SAH detection, recombinant enzyme; measured here: NNMT max response; stronger effect = lower value", "units": {"activity": "%"}, "values": [
      {"smiles": "NC1=NCC2c3ccccc3Cc3ccccc3N12", "note": "(configuration not stated)", "activity": -14.5},
      {"smiles": "CCC(=O)c1ccc2c(c1)N(CCCN(C)C)c1ccccc1S2", "activity": -51.8},
      {"smiles": "CCc1c(C)[nH]c2c1C(=O)C(CN1CCOCC1)CC2", "note": "(configuration not stated)", "activity": -7.58},
      {"smiles": "CN(C)CC[C@@H](c1ccc(Br)cc1)c1ccccn1", "activity": -23.7},
      {"smiles": "CCc1cccc(N(C)C(N)=Nc2cccc3ccccc23)c1", "activity": -4.43},
      {"smiles": "CCCN1C[C@H](CSC)C[C@@H]2c3cccc4[nH]cc(c34)C[C@H]21", "activity": -3.93},
      {"smiles": "NC(N)=N/N=C/c1c(Cl)cccc1Cl", "activity": -52.2}
    ]},
    {"molecular_target": "Phenylethanolamine N-methyltransferase (Homo sapiens) (UniProt P11086)", "sequence (P11086 whole entry, looked up)": "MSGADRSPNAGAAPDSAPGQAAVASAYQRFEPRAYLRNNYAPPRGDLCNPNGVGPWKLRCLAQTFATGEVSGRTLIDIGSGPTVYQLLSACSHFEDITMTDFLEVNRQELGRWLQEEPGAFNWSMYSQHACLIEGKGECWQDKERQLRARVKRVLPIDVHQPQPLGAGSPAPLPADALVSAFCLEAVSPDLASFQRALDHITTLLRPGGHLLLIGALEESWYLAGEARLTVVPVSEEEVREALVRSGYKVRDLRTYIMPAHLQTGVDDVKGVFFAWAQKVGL", "test": "Confirmatory Screen for Target Class Profiling of Small Molecule Inhibitors of Methyltransferases (AID 1745852); on activity change, negative = inhibition: on the % scale 0 is the no-effect control and ±100 the full control effect", "conditions": "MTase-Glo luminescence, SAH detection, recombinant enzyme; measured here: PNMT max response; stronger effect = lower value", "units": {"activity": "%"}, "values": [
      {"smiles": "NC1=NCC2c3ccccc3Cc3ccccc3N12", "note": "(configuration not stated)", "activity": -3.06},
      {"smiles": "CCC(=O)c1ccc2c(c1)N(CCCN(C)C)c1ccccc1S2", "activity": -2.93},
      {"smiles": "CCc1c(C)[nH]c2c1C(=O)C(CN1CCOCC1)CC2", "note": "(configuration not stated)", "activity": 4.21},
      {"smiles": "CN(C)CC[C@@H](c1ccc(Br)cc1)c1ccccn1", "activity": 0.473},
      {"smiles": "CCc1cccc(N(C)C(N)=Nc2cccc3ccccc23)c1", "activity": 1.17},
      {"smiles": "CCCN1C[C@H](CSC)C[C@@H]2c3cccc4[nH]cc(c34)C[C@H]21", "activity": 0.569},
      {"smiles": "NC(N)=N/N=C/c1c(Cl)cccc1Cl", "activity": -1.71}
    ]},
    {"molecular_target": "Metallo-beta-lactamase type 2 (Klebsiella pneumoniae) (UniProt C7C422)", "sequence (C7C422 whole entry, looked up)": "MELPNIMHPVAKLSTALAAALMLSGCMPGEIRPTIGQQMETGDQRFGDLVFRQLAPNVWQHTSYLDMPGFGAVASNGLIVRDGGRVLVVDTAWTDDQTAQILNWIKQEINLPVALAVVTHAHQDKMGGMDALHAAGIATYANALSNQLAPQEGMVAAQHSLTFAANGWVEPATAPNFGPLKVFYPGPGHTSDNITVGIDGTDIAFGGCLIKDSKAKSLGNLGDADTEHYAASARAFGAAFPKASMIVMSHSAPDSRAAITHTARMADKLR", "test": "qHTS to identify inhibitors of the New Delhi Metallo-beta-lactamase (NDM): assay validation screen against the NCATS LOPAC Collection (AID 1794843); further: on the % scale 0 is the no-effect control and ±100 the full control effect", "conditions": "NDM-1 enzyme, nitrocefin hydrolysis, absorbance 485 nm; series mostly up to 38.4 µM", "in_short": "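Absorbance at 485 nm from nitrocefin turnover (50 uM solution added), read at plateau, gives the read-out. Compounds in DMSO were incubated first with 2 nM final NDM-1 in pH 7.0 HEPES buffer containing 1 uM ZnSO4 and 0.01% Tween20.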", "values": [
      {"smiles": "NC1=NCC2c3ccccc3Cc3ccccc3N12", "note": "(configuration not stated)", "Potency": "inactive"},
      {"smiles": "CCCCNc1c(C(=O)OCC)c(C)nc2c1cnn2CC", "Potency": "inactive"},
      {"smiles": "CNCCC(Oc1ccccc1OC)c1ccccc1", "note": "(configuration not stated)", "Potency": "inactive"},
      {"smiles": "C[N+](C)(C)CCOC(N)=O", "Potency": "inactive"},
      {"smiles": "C[C@]12CCC(=O)C=C1CC[C@@H]1[C@@H]2CC[C@@]2(C)[C@H]1CC[C@]2(O)C(=O)CO", "Potency": "inactive"},
      {"smiles": "CCc1c(C)[nH]c2c1C(=O)C(CN1CCOCC1)CC2", "note": "(configuration not stated)", "Potency": "inactive"},
      {"smiles": "CNCCCN1c2ccccc2CCc2ccccc21", "Potency": "inactive"},
      {"smiles": "OC(CCN1CCCCC1)(c1ccccc1)C1CCCCC1", "note": "(configuration not stated)", "Potency": "inactive"},
      {"smiles": "OCCN1CCN(CCCN2c3ccccc3C=Cc3ccccc32)CC1", "Potency": "inactive"},
      {"smiles": "Cc1nc2ccccn2c(=O)c1CCN1CCC(C(=O)c2ccc(F)cc2)CC1", "Potency": "inactive"},
      {"smiles": "CN(C)CCCN1c2ccccc2Sc2ccccc21", "Potency": "inactive"},
      {"smiles": "CCN(CC)CCCN(c1ccccc1)C1Cc2ccccc2C1", "Potency": "inactive"},
      {"smiles": "CCCOc1ccccc1-c1nc2n[nH]nc2c(=O)[nH]1", "Potency": "inactive"},
      {"smiles": "c1cc(CN2CCCCC2)cc(OCCCNc2nc3ccccc3s2)c1", "Potency": "inactive"},
      {"smiles": "CN(C)CC/C=C1\\c2ccccc2COc2ccccc21", "Potency": "inactive"},
      {"smiles": "CCCN1C[C@H](CSC)C[C@@H]2c3cccc4[nH]cc(c34)C[C@H]21", "Potency": "inactive"},
      {"smiles": "CN1C[C@H](C(=O)N[C@]2(C)O[C@@]3(O)[C@@H]4CCCN4C(=O)[C@H](Cc4ccccc4)N3C2=O)C[C@@H]2c3cccc4[nH]cc(c34)C[C@H]21", "Potency": "inactive"},
      {"smiles": "COC(=O)C1=C(C)NC(C)=C(C(=O)OC(C)(C)CN(C)CCC(c2ccccc2)c2ccccc2)C1c1cccc([N+](=O)[O-])c1", "note": "(configuration not stated)", "Potency": "inactive"},
      {"smiles": "Fc1ccc(C(c2ccc(F)cc2)N2CCN(C/C=C/c3ccccc3)CC2)cc1", "Potency": "inactive"}
    ]}
  ]
}
